# In PubChem BioAssay (NCATS):
# Values joined by “and” are separate entries in the source; they are usually repeats but may differ in a detail not shown here. Equal entries are not always repeated. Inconclusive results are not listed. Active and inactive are the calls of the source. Unless noted, calls follow the shape of the dose curve; as a rule, active = well fitted curve in the direction sought with a large enough effect; inconclusive = small, poorly fitted or top-dose-only effect, or another doubt; inactive = no such curve, though single readings can be large; an effect the other way counts as inactive or inconclusive.
# Key:
# [1] = qHTS Assay for Lipid Storage Modulators (AID 1519; calls by dose curve; also: potency is read from the fitted curve at half-maximal effect; as to activity change, negative = inhibition: % is scaled to controls: 0 for no effect and ±100 for the full control effect); conditions: Drosophila S3 cells, BODIPY lipid droplet/cell ratio, laser cytometry, cells loaded with oleic acid
# Procedure, shortened: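 Cells seeded at 5,000 per well were treated with compounds over a concentration series and loaded with oleic acid (400 uM, as added). Lipid droplet fluorescence (488 nm excitation, 500-530 nm channel) was read by laser-scanning cytometry and normalized to 20 uM Triacsin C.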
# [2] = qHTS for differential inhibitors of proliferation of Plasmodium falciparum line 7G8 (AID 1815); conditions: Plasmodium falciparum 7G8 proliferation inhibition; series mostly up to 28.7 µM;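 also: parasite growth measured after three days of incubation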; also: potency is read from the fitted curve at half-maximal effect;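 as to activity change, negative = inhibition: plate controls were vehicle wells for no effect and reference inhibitor wells for full effect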
# [3] = qHTS for differential inhibitors of proliferation of Plasmodium falciparum line GB4 (AID 1816); conditions: Potency: Plasmodium falciparum GB4 proliferation inhibition; series mostly up to 28.7 µM;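 also: parasite growth measured after 72 h incubation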; also: potency is read from the fitted curve at half-maximal effect;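 as to activity change, negative = inhibition: 0% = vehicle DMSO and -100% = reference inhibitor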
# [4] = qHTS for differential inhibitors of proliferation of Plasmodium falciparum line 3D7 (AID 1876); also: potency is read from the fitted curve at half-maximal effect; conditions: P. falciparum 3D7 proliferation inhibition; series mostly up to 28.7 µM
# [5] = qHTS for differential inhibitors of proliferation of Plasmodium falciparum line D10 (AID 1877); conditions: series mostly up to 28.7 µM;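 also: parasites grown with compound for 72 h before DNA staining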; also: potency is read from the fitted curve at half-maximal effect;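 as to activity change, negative = inhibition: plate controls were vehicle wells for no effect and reference inhibitor wells for full effect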
# [6] = qHTS for differential inhibitors of proliferation of Plasmodium falciparum line Dd2 (AID 1882); conditions: Potency: Plasmodium falciparum Dd2 proliferation inhibition; series mostly up to 28.7 µM; also: nearly all actives have a fitted effect of over 65% in size; also: potency is read from the fitted curve at half-maximal effect;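 as to activity change, negative = inhibition: plate controls were DMSO vehicle for no effect and 0.29 µM artemisinin for full effect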
# Text: NIH Molecular Libraries Probe Production Network [MLPCN]
# NIH National Institute of Allergy and Infectious Diseases [NIAID]
# NIH Chemical Genomics Center [NCGC]
# Assay Provider: Xinzhuan Su, NIAID
# Plasmodium falciparum is a virulent malarial parasite that kills 1-2 million people worldwide each year. Transmitted by mosquitoes, the sporozoite form of the parasite enters the blood stream to infect hepatocytes, where they become merozoites that infect red blood cells (erythrocytes). Within erythrocytes, merozoites begin a […] cycle of growth and division, after which the parasite is released to infect new red blood cells. Gametocytes, which form within erythrocytes as well, circulate in the bloodstream and are ingested by the mosquito, thereby completing the life cycle. To profile malarial isolates for differential chemical responses and to identify inhibitors of malarial growth, an assay that measures P. falciparum growth and replication within erythrocytes was employed. This assay uses a DNA binding fluorescent dye (SYBR Green) to detect parasite DNA following cell lysis. Because mature erythrocytes lack DNA, only Plasmodium-derived DNA is detected. The P. falciparum line Dd2, derived from a malarial isolate from […], was used.
# NCGC Assay Protocol Summary:
# The SYBR Green viability assay was adapted from a method described previously (Plouffe et al., 2008). For screening 3 ul culture medium was dispensed into 1536 well black clear bottom plates (Aurora Biotechnologies) using a Multidrop Combi (Thermo Fisher Scientific Inc.), 23 nL compounds in DMSO were added by a pin tool (Kalypsys), and 5 ul of erythrocytes infected with P. falciparum line Dd2 (0.3% parasitemia, 2.5% hematocrit final concentration) were added. The plates were incubated at 37 C in a humidified incubator in 5% CO2 for 72 h, and 2 ul lysis buffer (20 mM Tris HCl, 10 mM EDTA, […]% saponin, 1.6% triton X, 10X SYBR Green I supplied as 10,000X […] by Invitrogen) was added to each well. The plates were mixed for 25 sec with gentle shaking and incubated overnight at room temperature in the dark. The following morning, fluorescence intensity at 485(14) nm excitation and 535(25) nm emission wavelengths was measured on an EnVision (Perkin Elmer) plate reader. Plate reads were normalized relative to the control inhibitor (0.29 uM artemisinin) and vehicle (DMSO) wells present on each plate and then corrected by an algorithm using vehicle-only control plates at the beginning and end of the compound plate stack.
# Plouffe D, Brinker A, McNamara C, Henson K, Kato N, Kuhen K, Nagle A, Adrian F, Matzen JT, Anderson P, Nam TG, Gray NS, Chatterjee A, Janes J, Yan SF, Trager R, Caldwell JS, Schultz PG, Zhou Y, Winzeler EA. […] Proc Natl Acad Sci U S A. 2008, 105(26), pp 9059-64.
# [7] = qHTS for differential inhibitors of proliferation of Plasmodium falciparum line W2 (AID 1883); conditions: Potency: Plasmodium falciparum W2 proliferation inhibition; series mostly up to 28.7 µM;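 also: potency is read from the fitted curve at half-maximal effect; parasites grown with compound for 72 h before lysis and staining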
# [8] = target: DNA repair nuclease/redox regulator APEX1 (Homo sapiens) (UniProt P27695); experiment: qHTS Validation Assay for Inhibitors of the Human Apurinic/apyrimidinic Endonuclease 1 (APE1) (AID 1705;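 also: TAMRA fluorescence gain over two minutes as APE1 cuts a quenched THF abasic duplex; % is scaled to controls: 0 for no effect and ±100 for the full control effect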); conditions: purified APE1 endonuclease activity, fluorescence, titration; series mostly up to 57.1 µM
# Chain of DNA repair nuclease/redox regulator APEX1 (Homo sapiens) (P27695 whole entry, looked up): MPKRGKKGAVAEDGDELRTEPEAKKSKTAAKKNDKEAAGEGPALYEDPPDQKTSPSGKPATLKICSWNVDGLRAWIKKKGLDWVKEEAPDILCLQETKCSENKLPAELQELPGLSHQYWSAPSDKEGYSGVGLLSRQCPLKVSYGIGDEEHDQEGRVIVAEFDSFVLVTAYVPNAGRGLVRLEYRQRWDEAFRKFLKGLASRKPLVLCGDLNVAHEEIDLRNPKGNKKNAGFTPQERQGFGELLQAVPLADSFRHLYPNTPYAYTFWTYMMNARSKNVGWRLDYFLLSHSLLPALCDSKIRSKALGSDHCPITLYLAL
# Procedure, shortened: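 Fluorogenic double-stranded THF abasic-site substrate (5'-TAMRA/3'-BHQ-2), 50 nM final. Enzyme preincubated with compound 15 min at room temperature, then substrate added. Kinetic fluorescence (ex 525/em 598 nm) read three times at 60 s intervals; activity taken as third-minus-first read difference.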
# [9] = Counterscreen for APE1 Inhibitors: Fluorescent Dye Displacement Validation Assay (AID 1707); conditions: fluorescent dye displacement from DNA; series mostly up to 57.1 µM;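 also: plate controls were ThO with dsDNA and no compound for no effect and ThO without dsDNA for full effect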
# Procedure, shortened: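 Counterscreen flags promiscuous DNA binders: compounds displacing ThO from duplex DNA (abasic THF site, 50 nM) reduce 540 nm emission (480 nm excitation). ThO 250 nM final; Tris-HCl pH 7.5 with NaCl, MgCl2 and Tween-20.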
# [10] = target: Endonuclease 4 (Escherichia coli (strain K12)) (UniProt P0A6C1); experiment: Counterscreen for APE1 Inhibitors: qHTS Validation Assay for Inhibitors of Endonuclease IV (AID 1708); also: % is scaled to controls: 0 for no effect and ±100 for the full control effect; conditions: E. coli endonuclease IV, DNA cleavage fluorescence; series mostly up to 57.1 µM
# Procedure, shortened: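 Conditions: 2 nM enzyme, 50 nM TAMRA/BHQ-2 substrate, pH 7.5 Tris buffer with 2 mM MgCl2, RT. Compound preincubation 15 min; readout three fluorescence reads 60 s apart, third-minus-first.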
# [11] = measured here: cell count channel max response
# [12] = measured here: lipid channel max response
smiles,measurement,setting,value
CCNc1nc(Cl)nc(NCC)n1,"activity change, negative = inhibition",[1]; at 57.5 µM (top of the series),6.1% (inactive)
same,max response,[1]; [11],11.4%
same,max response,[1]; [12],16.8%
C[C@H](N)[C@H](O)c1ccc(O)c(O)c1,"activity change, negative = inhibition",[1]; at 25.7 µM (top of the series),-2.9% (inactive)
same,max response,[1]; [11],-12%
same,max response,[1]; [12],-13.5%
C[N+](C)(C)CCCCCCCCCC[N+](C)(C)C,Potency,[2],5.01 µM (active)
same,Potency,[3],3.98 µM (active)
same,Potency,[4],0.355 µM (active)
same,Potency,[5],1.26 µM (active)
same,Potency,[6],10 µM (active)
same,Potency,[7],0.562 µM (active)
CCCCCCCCCCCCCCCC[n+]1ccccc1,Potency,[1],10 µM (active)
same,max response,[1]; [11],-21.8%
same,max response,[1]; [12],-114%
COC(=O)C1=C(C)NC(C)=C(C(=O)OC)C1c1ccccc1[N+](=O)[O-],Potency,[7],12.6 µM (active)
c1ccc2nc(N3CCNCC3)ccc2c1,outcome,[8],inactive
same,outcome,[9],inactive
same,Potency,[2],7.94 µM (active)
same,Potency,[3],11.2 µM (active)
same,Potency,[5],inactive
same,Potency,[7],7.08 µM (active)
CN(C)C(=O)Oc1cccc([N+](C)(C)C)c1,"activity change, negative = inhibition",[1]; at 25.7 µM (top of the series),-1.76% (inactive)
same,"activity change, negative = inhibition",[1]; at 57.5 µM (top of the series),8.87% (inactive)
same,max response,[1]; [11],2.56% and -8.73%
same,max response,[1]; [12],2.57% and 1.95%
O=C(NC(=O)c1c(F)cccc1F)Nc1cc(Cl)c(OC(F)(F)C(F)C(F)(F)F)cc1Cl (configuration not stated),"activity change, negative = inhibition",[1]; at 57.5 µM (top of the series),-23.4% (inactive)
same,max response,[1]; [11],4.92%
same,max response,[1]; [12],-17.8%
Clc1ccc(CO/N=C(\Cn2ccnc2)c2ccc(Cl)cc2Cl)c(Cl)c1,"activity change, negative = inhibition",[1]; at 57.5 µM (top of the series),5.8% (inactive)
same,max response,[1]; [11],-2.06%
same,max response,[1]; [12],5.32%
CNC(=O)Oc1ccc2c(c1)[C@]1(C)CCN(C)[C@@H]1N2C,Potency,[2],5.01 µM (active)
same,Potency,[3],3.98 µM (active)
same,Potency,[4],4.47 µM (active)
same,Potency,[5],4.47 µM (active)
same,Potency,[7],7.08 µM (active)
CC(C)[N+](C)(CCC(C(N)=O)(c1ccccc1)c1ccccc1)C(C)C,"activity change, negative = inhibition",[1]; at 25.7 µM (top of the series),-0.769% (inactive)
same,"activity change, negative = inhibition",[1]; at 57.5 µM (top of the series),9.64% (inactive)
same,max response,[1]; [11],-8.79% and 5.39%
same,max response,[1]; [12],-9.77% and 16.5%
O=C1CC2(CCCC2)CC(=O)N1CCCCN1CCN(c2ncccn2)CC1,Potency,[2],10 µM (active)
same,Potency,[7],10 µM (active)
CC[C@H]1CN2CCc3cc(OC)c(OC)cc3[C@@H]2C[C@@H]1C[C@H]1NCCc2cc(OC)c(OC)cc21,outcome,[8],inactive
same,Potency,[3],0.0891 µM (active)
same,Potency,[4],0.0794 µM (active)
same,Potency,[5],0.141 µM (active)
same,Potency,[6],0.112 µM (active)
CC[n+]1c(-c2ccccc2)c2cc(N)ccc2c2ccc(N)cc21,"activity change, negative = inhibition",[1]; at 57.5 µM (top of the series),1.12% (inactive)
same,max response,[1]; [11],2.87%
same,max response,[1]; [12],6.23%
COC(=O)C1=CCCN(C)C1,outcome,[8],inactive
same,outcome,[9],inactive
same,outcome,[10],inactive
same,Potency,[2],inactive
same,Potency,[3],inactive
same,Potency,[4],inactive
same,Potency,[5],inactive
same,Potency,[6],inactive
NC(N)=NC(=O)c1nc(Cl)c(N)nc1N,"activity change, negative = inhibition",[1]; at 25.7 µM (top of the series),-0.295% (inactive)
same,"activity change, negative = inhibition",[1]; at 57.5 µM (top of the series),-0.935% (inactive) and 5.62% (inactive)
same,max response,[1]; [11],12.3% and 6.32% and 9.51%
same,max response,[1]; [12],15.3% and 5.93% and 17.9%
same,Potency,[3],12.6 µM (active)
same,Potency,[4],11.2 µM (active)
same,Potency,[5],8.91 µM (active)
same,Potency,[7],8.91 µM (active)
O=C(CCCN1CCC(n2c(=O)[nH]c3ccccc32)CC1)c1ccc(F)cc1,"activity change, negative = inhibition",[1]; at 25.7 µM (top of the series),0.264% (inactive)
same,max response,[1]; [11],-5.85%
same,max response,[1]; [12],-3.11%
